PubChem BioAssay (NCATS)
Records with an inconclusive call do not appear. Values without a mark were called inactive. Calls of active or inactive are those of the source. The call rests on the fitted dose curve; in most records, active means well fitted curve in the direction sought with a large enough effect; inconclusive means small, poorly fitted or top-dose-only effect, or another doubt; inactive means no such curve, though single readings can be large; an effect the other way counts as inactive or inconclusive.

Columns and labels:
[1] = target: Rap guanine nucleotide exchange factor 3 (Homo sapiens) (UniProt O95398); assay: Confirmatory qHTS for antagonist of cAMP-regulated guanine nucleotide exchange factor 3 (EPAC1) (AID 1645880); further: nearly all actives have a fitted effect of over 55% in size; further: potency means the concentration at half of the fitted maximal effect
Summary of the method: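 Nucleotide exchange uses 100 nM EPAC1, 250 nM RAP1B-BODIPY-GDP and 50 uM GDP, with compounds in a concentration-titration series. After 5 min at room temperature, fluorescence (480 nm ex/540 nm em) is read every 5 min for 30 min. Data are normalized to control ATA and DMSO.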

[2] = target: Rap guanine nucleotide exchange factor 3 (Homo sapiens) (UniProt O95398); assay: Confirmatory qHTS for agonist of cAMP-regulated guanine nucleotide exchange factor 3 (EPAC1) (AID 1645881);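 further: EPAC1 catalysed release of BODIPY-GDP from Rap1B seen as fluorescence loss; 100% = effect of cAMP agonist control; nearly all actives have a fitted effect of over 75% in size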
[3] = target: Rap guanine nucleotide exchange factor 4 (Homo sapiens) (UniProt Q8WZA2); assay: Confirmatory qHTS for agonist of cAMP-regulated guanine nucleotide exchange factor 4 (EPAC2) (AID 1645884);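 further: nucleotide exchange releases bodipy-GDP from Rap1 and this lowers its fluorescence; on the % scale 0 is the no-effect control and ±100 the full control effect; nearly all actives have a fitted effect of over 65% in size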
[4] = target: Rap guanine nucleotide exchange factor 4 (Homo sapiens) (UniProt Q8WZA2); assay: Confirmatory qHTS for antagonist of cAMP-regulated guanine nucleotide exchange factor 4 (EPAC2) (AID 1645885); further: on the % scale 0 is the no-effect control and ±100 the full control effect; nearly all actives have a fitted effect of over 25% in size
[5] = target: Rap guanine nucleotide exchange factor 3 (Homo sapiens) (UniProt O95398); assay: Counterscreen qHTS for antagonist of cAMP-regulated guanine nucleotide exchange factor 3 (EPAC1) (AID 1645888);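 further: fluorescence loss as bound BODIPY-GDP is released from Rap1B; % of control where 0% means no effect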
Summary of the method: (§1)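 Measured: fluorescence of BODIPY-GDP bound to Rap1B, which falls as exchange proceeds. Conditions include 50 uM competing GDP, 5 and 30 min reads, and a later cAMP challenge for antagonist detection.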

[6] = target: Rap guanine nucleotide exchange factor 3 (Homo sapiens) (UniProt O95398); assay: Counterscreen qHTS for agonist of cAMP-regulated guanine nucleotide exchange factor 3 (EPAC1) (AID 1645889); further: % of control where 0% means no effect; nearly all actives have a fitted effect of over 40% in size
Summary of the method: as §1

[7] = qHTS for Inhibitors of the vitamin D receptor (VDR): Hit Validation using a Texas Red Assay (AID 602201); further: on the % scale 0 is the no-effect control and ±100 the full control effect
Summary of the method: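 Fluorescence polarization (Ex 595/Em 615 nm) of Texas Red (7 nM) with 1.5 uM VDR-LBD and LG19078 (final concentrations). Compounds were incubated for 2 hours at room temperature.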

Sequence of Rap guanine nucleotide exchange factor 4 (Homo sapiens) (Q8WZA2 whole entry, looked up): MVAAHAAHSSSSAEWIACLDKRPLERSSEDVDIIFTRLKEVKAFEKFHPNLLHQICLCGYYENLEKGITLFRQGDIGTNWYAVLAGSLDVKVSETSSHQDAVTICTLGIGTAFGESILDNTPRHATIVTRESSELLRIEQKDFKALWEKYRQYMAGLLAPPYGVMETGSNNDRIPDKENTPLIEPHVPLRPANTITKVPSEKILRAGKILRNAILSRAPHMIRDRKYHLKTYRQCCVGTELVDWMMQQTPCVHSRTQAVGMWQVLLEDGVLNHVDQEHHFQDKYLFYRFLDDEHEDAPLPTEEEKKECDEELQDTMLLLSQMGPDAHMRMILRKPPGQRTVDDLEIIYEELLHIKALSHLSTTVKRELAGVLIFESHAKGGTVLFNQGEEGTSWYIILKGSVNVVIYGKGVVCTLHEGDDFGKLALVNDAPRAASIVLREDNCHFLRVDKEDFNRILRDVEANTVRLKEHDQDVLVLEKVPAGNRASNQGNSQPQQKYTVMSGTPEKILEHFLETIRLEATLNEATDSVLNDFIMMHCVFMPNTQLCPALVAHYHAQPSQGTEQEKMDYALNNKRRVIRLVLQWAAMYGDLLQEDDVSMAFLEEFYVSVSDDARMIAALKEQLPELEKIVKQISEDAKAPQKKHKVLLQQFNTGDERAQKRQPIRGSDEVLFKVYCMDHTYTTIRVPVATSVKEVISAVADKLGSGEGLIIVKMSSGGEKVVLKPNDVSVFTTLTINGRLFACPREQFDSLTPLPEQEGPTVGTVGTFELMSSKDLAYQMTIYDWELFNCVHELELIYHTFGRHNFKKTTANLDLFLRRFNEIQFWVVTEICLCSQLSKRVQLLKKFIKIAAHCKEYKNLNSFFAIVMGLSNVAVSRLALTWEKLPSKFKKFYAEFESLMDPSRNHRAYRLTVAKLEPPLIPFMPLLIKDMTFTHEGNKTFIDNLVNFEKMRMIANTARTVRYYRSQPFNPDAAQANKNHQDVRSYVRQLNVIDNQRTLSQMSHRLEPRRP
Sequence of Rap guanine nucleotide exchange factor 3 (Homo sapiens) (O95398 whole entry, looked up): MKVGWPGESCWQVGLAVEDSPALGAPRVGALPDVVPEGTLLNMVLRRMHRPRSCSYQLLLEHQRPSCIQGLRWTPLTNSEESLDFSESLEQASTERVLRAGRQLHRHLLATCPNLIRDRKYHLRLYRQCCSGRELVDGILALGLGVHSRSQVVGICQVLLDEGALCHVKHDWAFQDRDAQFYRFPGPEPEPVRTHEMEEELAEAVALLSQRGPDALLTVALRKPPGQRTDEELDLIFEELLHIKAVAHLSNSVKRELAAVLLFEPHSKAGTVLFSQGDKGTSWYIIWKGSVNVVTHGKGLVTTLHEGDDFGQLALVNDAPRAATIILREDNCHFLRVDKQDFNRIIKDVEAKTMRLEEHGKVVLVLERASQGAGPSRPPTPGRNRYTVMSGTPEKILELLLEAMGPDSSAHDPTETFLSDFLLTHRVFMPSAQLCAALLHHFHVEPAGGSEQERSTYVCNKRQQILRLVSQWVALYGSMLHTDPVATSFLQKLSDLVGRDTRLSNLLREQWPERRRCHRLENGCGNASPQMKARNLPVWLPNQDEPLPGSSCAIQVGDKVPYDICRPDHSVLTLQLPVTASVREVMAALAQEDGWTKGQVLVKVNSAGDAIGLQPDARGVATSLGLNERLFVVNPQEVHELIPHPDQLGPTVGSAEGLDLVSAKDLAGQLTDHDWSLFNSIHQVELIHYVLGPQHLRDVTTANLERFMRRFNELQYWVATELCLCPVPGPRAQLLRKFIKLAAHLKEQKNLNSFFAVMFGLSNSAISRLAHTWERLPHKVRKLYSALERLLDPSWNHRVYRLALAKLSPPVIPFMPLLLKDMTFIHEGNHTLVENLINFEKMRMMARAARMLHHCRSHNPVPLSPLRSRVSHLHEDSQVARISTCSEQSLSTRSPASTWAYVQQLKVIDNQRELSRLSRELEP

## CCC(=NCCCO)c1c(O)n(-c2ccc(OC)cc2)c(=O)[nH]c1=O
[1]
  Potency: inactive
[2]
  Potency: inactive
[3]
  activation: 2.6% [at 17.1 µM, percent relative to cAMP agonist control]
[4]
  activity change, negative = inhibition: -12.3% [at 12.7 µM]
[5]
  activity change, negative = inhibition: -14.3% [at 30.8 µM]
[6]
  activation: -4.42% [at 30.8 µM]

## Oc1c(Cl)cccc1Cc1cc(Cl)cc(Cl)c1O
[1]
  Potency: 19 µM (active)
[2]
  Potency: inactive
[3]
  Potency: inactive
[4]
  Potency: inactive
[5]
  outcome: inactive
[6]
  Potency: inactive

## O=C1NC(=S)NC(=O)C1=Cc1cccn1-c1ccc(O)cc1
[7]
  Potency: inactive
[1]
  Potency: 3.55 µM (active)
[2]
  Potency: inactive
[3]
  activation: 2.5% [at 17.1 µM, percent relative to cAMP agonist control]
[4]
  activity change, negative = inhibition: -7.44% [at 12.7 µM]
[5]
  activity change, negative = inhibition: -4.08% [at 30.8 µM]

## CCCSc1nc2ccccc2c(=O)n1-c1ccccc1OC
[1]
  Potency: inactive
[2]
  Potency: inactive
[3]
  Potency: inactive
[4]
  activity change, negative = inhibition: 34.1% [at 12.7 µM]
[5]
  outcome: inactive

## O=C1Nc2ccccc2/C1=C/c1nc2ccccc2c(=O)n1-c1ccc(O)cc1
[1]
  Potency: 35.5 µM (active)
[2]
  Potency: inactive
[3]
  activation: 2.57% [at 17.1 µM, percent relative to cAMP agonist control]
[4]
  activity change, negative = inhibition: 0.205% [at 12.7 µM]
[5]
  activity change, negative = inhibition: -7.19% [at 30.8 µM]
[6]
  activation: 1.32% [at 30.8 µM]

## CC(Cc1ccc(O)cc1)NCC(O)c1ccc(O)c(O)c1 (centres undefined)
[1]
  Potency: 22.4 µM (active)
[2]
  Potency: inactive
[3]
  activation: -2.87% [at 17.1 µM, percent relative to cAMP agonist control]
[4]
  activity change, negative = inhibition: -0.704% [at 12.7 µM]
[5]
  activity change, negative = inhibition: 6.78% [at 30.8 µM]
